These results are taken from paper PMC5540273 (PLoS ONE, 2017).

Test systems include RIOK1; RIOK2; RIOK3; RIPK1; RIPK2; RIPK4; RIPK5; ROCK1; ROCK2; ROS1.
What all share (details): concentration: 1 μM, replicates: in singlicate; n = 1
Assay [1] relates to RPS6KA4(Kin.Dom.1-N-terminal).
Assay [2] has as its system RPS6KA4(Kin.Dom.2-C-terminal).
The test system of assay [3] is RPS6KA5(Kin.Dom.1-N-terminal).
For assay [4], the system named is RPS6KA5(Kin.Dom.2-C-terminal).
Assay [5] deals with T1, RSK1(Kin.Dom.1-N-terminal).
T1 construct: gene RPS6KA1

In assay [6] the test system is T2, RSK1(Kin.Dom.2-C-terminal).
T2 construct: gene RPS6KA1

In assay [7] the test system is T3, RSK2(Kin.Dom.1-N-terminal).
T3 construct: gene RPS6KA3

In assay [8] the test system is T4, RSK2(Kin.Dom.2-C-terminal).
T4 construct: gene RPS6KA3

Assay [9] deals with T5, RSK3(Kin.Dom.1-N-terminal).
T5 construct: gene RPS6KA2

Assay [10] concerns T6, RSK3(Kin.Dom.2-C-terminal).
T6 construct: gene RPS6KA2

SMILES strings stand for the structures.
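Also: KINOMEscan kinase panel screen.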

`Cc1ccc(NC(=O)c2ccnc(N3CCCCC3)c2)cc1-c1ccc(C(=O)NCC2CC2)cc1` [GW775610]: the “%Inh” value came out at 50% in the assay with RIOK1; 0% in the assay on RIOK2; 35% with RIOK3; 43% in the assay on RIPK1; 0% in the assay on RIPK2; 36% in the assay on RIPK4. For the same molecule, the “%Inh” value in the assay on RIPK5 was 0%; in the assay with ROCK1, 25%; in the assay with ROCK2 it was 7%; in the assay with ROS1, 10%; in [1], 0%; in assay [2], 0%. Besides, the “%Inh” value in assay [3] was found to be 0%; in [4], 0%; in assay [5], 0%; in assay [6], 100%; in [7] it was 0%; in assay [8] it was 0%. Besides, the “%Inh” value is 16% in [9] and 15% in [10].

Take `Fc1cc(Cl)ccc1Nc1ccnc2cc(-c3ccc(CN4CCOCC4)o3)ccc12` [GW560109]: the “%Inh” value in the assay on RIOK1 turned out to be 30%; in the assay with RIOK2, 0%; with RIOK3, 0%; in the assay with RIPK1 it was 0%; in the assay on RIPK2 it was 94.4%; with RIPK4 it was 0%. Also, the “%Inh” value in the assay with RIPK5 is 0%; with ROCK1, 5%; in the assay on ROCK2 it was 46%; with ROS1, 0%; in [1], 35%; in assay [2], 0%. For the same molecule, the “%Inh” value is on record as 9% in assay [3]; 0% in [4]; 6% in assay [5]; 28% in assay [6]; 14% in assay [7]; 44% in assay [8]. Besides, the “%Inh” value in assay [9] came out at 100%; in assay [10] it was 0%.

For `Nc1ncc(-c2ccc3nccc(-c4ccncc4)c3c2)cc1S(=O)(=O)N1CCCCC1` [GSK1693850], the “%Inh” value in the assay on RIOK1 was 30%; with RIOK2, 89%; in the assay with RIOK3, 41%; with RIPK1, 31%; in the assay on RIPK2, 22%; in the assay with RIPK4, 5%. Besides, the “%Inh” value was found to be 25% in the assay with RIPK5; 11% in the assay with ROCK1; 13% in the assay on ROCK2; 43% with ROS1; 0% in assay [1]; 0% in assay [2]. The “%Inh” value in assay [3] amounted to 9%; in assay [4], 17%; in assay [5], 0%; in [6] it was 37%; in [7], 0%; in assay [8], 0%. Moreover, the “%Inh” value in assay [9] turned out to be 17%; in assay [10], 24%.

As to `O=C(O)C(F)(F)F.O=c1[nH]ccc2nc(N[C@@H]3CCNC3)nc(Nc3ccc4c(c3)S(=O)(=O)CC4)c12` [GSK2181306], the “%Inh” value with RIOK1 came to 98.9%; in the assay on RIOK2, 60%; with RIOK3 it was 92.9%; in the assay on RIPK1 it was 0%; in the assay on RIPK2, 9%; in the assay with RIPK4, 96%. Besides, the “%Inh” value in the assay on RIPK5 was found to be 94.4%; in the assay with ROCK1 it was 99.7%; in the assay with ROCK2, 99.7%; with ROS1, 29%; in [1] it was 91.8%; in assay [2], 100%. Further, the “%Inh” value came to 62% in assay [3]; 95.4% in assay [4]; 97.8% in assay [5]; 78% in assay [6]; 97.6% in [7]; 31% in assay [8]. Further, the “%Inh” value in [9] came to 91.3%; in assay [10], 87%.

Regarding `Cc1ccc(Nc2ccnc(Nc3ccc(C)c(F)c3)n2)cc1O.Cl` [GW582868], the “%Inh” value in the assay with RIOK1 was 19%; with RIOK2, 2%; in the assay on RIOK3 it was 4%; in the assay on RIPK1, 1%; in the assay with RIPK2 it was 55%; in the assay on RIPK4, 13%. The “%Inh” value was determined as 0% with RIPK5; 22% in the assay on ROCK1; 16% with ROCK2; 33% with ROS1; 0% in assay [1]; 0% in assay [2]. Further, the “%Inh” value in [3] stood at 0%; in [4], 21%; in assay [5], 0%; in assay [6], 0%; in [7] it was 0%; in assay [8] it was 0%. Besides, the figures for the “%Inh” value in assay [9] and in [10] were 9% and 0%, respectively.

For the molecule `COC(=O)Nc1nc2cc(Oc3ccc(NC(=O)Nc4cccc(SC)c4)cc3)ccc2[nH]1.Cl` [GW697999], the “%Inh” value in the assay with RIOK1 was 13%; with RIOK2 it was 0%; with RIOK3 it was 2%; with RIPK1, 4%; with RIPK2, 29%; in the assay on RIPK4, 2%. The “%Inh” value was 0% with RIPK5; 82% with ROCK1; 55% with ROCK2; 0% in the assay with ROS1; 3% in assay [1]; 0% in [2]. Further, the “%Inh” value in assay [3] is given as 15%; in [4], 0%; in assay [5], 0%; in assay [6] it was 0%; in assay [7] it was 0%; in assay [8] it was 4%. The entries for the “%Inh” value in [9] and in [10] were 7% and 0%, respectively.

Turning to `O=C(Nc1n[nH]c2nc(-c3cccc(O)c3)ccc12)C1CC1` [SB-711805], the “%Inh” value is 53% with RIOK1; 11% with RIOK2; 59% in the assay on RIOK3; 14% in the assay with RIPK1; 5% with RIPK2; 37% in the assay on RIPK4. In addition, the “%Inh” value turned out to be 7% in the assay with RIPK5; 2% in the assay with ROCK1; 0% with ROCK2; 0% in the assay on ROS1; 0% in [1]; 51% in assay [2]. Moreover, the “%Inh” value in assay [3] stood at 0%; in assay [4], 0%; in assay [5], 0%; in assay [6], 0%; in assay [7] it was 30%; in assay [8], 0%. The “%Inh” value in assay [9] and in assay [10] was 0% throughout.

For the molecule `Cc1ccc(C)c(NC(=O)Nc2ccc(C)c(-c3ccc(C(=O)Nc4ccncc4)cc3)c2)c1` [GSK1398473], the “%Inh” value in the assay on RIOK1 was 38%; with RIOK2, 48%; in the assay on RIOK3, 0%; in the assay on RIPK1, 42%; in the assay with RIPK2 it was 8%; in the assay with RIPK4, 11%. Further, the “%Inh” value was 7% with RIPK5; 0% with ROCK1; 0% in the assay on ROCK2; 0% in the assay with ROS1; 37% in [1]; 0% in [2]. Besides, the “%Inh” value came out at 4% in assay [3]; 14% in assay [4]; 0% in assay [5]; 0% in assay [6]; 37% in assay [7]; 18% in assay [8]. Moreover, the “%Inh” value in assay [9] came to 27%; in assay [10], 3%.

Consider `CC(C)c1nc(-c2cccc(NS(=O)(=O)c3c(F)cccc3F)c2)c(-c2ccnc(Nc3ccc(N4CCOCC4)nc3)n2)s1.Cl` [GSK1723980], for which the “%Inh” value in the assay on RIOK1 came out at 25%; in the assay on RIOK2, 0%; in the assay with RIOK3 it was 2%; with RIPK1 it was 0%; with RIPK2, 97.7%; in the assay with RIPK4, 2%. Also, the “%Inh” value was found to be 81% in the assay with RIPK5; 6% in the assay on ROCK1; 0% in the assay with ROCK2; 0% in the assay on ROS1; 0% in [1]; 0% in assay [2]. Also, the “%Inh” value came to 0% in [3]; 0% in assay [4]; 83% in assay [5]; 1% in assay [6]; 15% in [7]; 0% in [8]. For the same molecule, the “%Inh” value in assay [9] was 27%; in assay [10] it was 0%.
